# The full list was thinned out, with hits kept by preference.
# TTR transcr act: increases transthyretin transcription. SH-SY5Y TTR promoter Gaussia luciferase, luminescence; 100% = recombinant luciferase protein wells. activation, % at 16.7 µM. 92,000 tested, 1.3% active. AID 1117267;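 active = activation above the mean of all tested compounds plus 3 SD, cut at about 9.5% in these data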;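 note: cells exposed to compounds for one day before reading; 0% = median of all test compound wells on the plate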
# HuH7 TTR inh: decreases TTR transcription in HuH7 cells in activator counter-screen; HuH7 TTR promoter-Gaussia luciferase reporter, luminescence; 1,100 tested, 4% active; inhibition, % at 16.7 µM; AID 1117279; shares compounds with TTR transcr act;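 active = average inhibition above the solvent-only control wells' mean plus 3 SD, cut at about 15% in these data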;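 note: 0% = cells with DMSO only and 100% = cells with inhibitor control FD; inhibitors lower well luminescence so higher value means more inhibition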
# TTR act confirm: human TTR transcription activation, confirmation | 1,100 tested, under 10 active | shares compounds with TTR transcr act | SHSY5Y TTR promoter Gaussia luciferase, luminescence; 100% = purified Lucia enzyme wells, no cells | activation, % at 16.7 µM;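 active = mean activation above a set limit taken from the earlier primary screen, cut at about 11% in these data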;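 note: 0% = DMSO-treated cells and 100% = recombinant Lucia luciferase without cells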
# Active calls of the source: *.
SMILES,TTR transcr act,others
COc1ccccc1OCCNC(=O)CNC(=O)c1ccc(C(C)(C)C)cc1,-1,
COc1cc(NC(=O)c2ccccn2)ccc1NC(=O)c1ccccc1Cl,0,
CC1(C)CC(=O)C=C(c2ccc(OC(F)(F)F)cc2)C1,12*,HuH7 TTR inh=-5;TTR act confirm=-1
COC(=O)c1ccccc1NC(=O)N1CCN(Cc2ccco2)CC1,-2,
N#C/C(=C\N1CCCCC1)S(=O)(=O)c1ccc(Cl)cc1,-1,
CCOC(=O)[C@]12CCCC=C1N(Cc1ccc(OC)cc1)C(=O)[C@@H]2CC(=O)N1CCCCC1,0,
CCCCN(CCCC)CCCNC(=O)Cn1cc(C)c(=O)[nH]c1=O,2,
O=C(NCc1ccc(F)cc1)c1cc(S(=O)(=O)N2CCCCC2)c[nH]1,-2,
OCCNc1nc2ccccc2nc1NCCO,1,
NC(=O)NCc1ccc(F)cc1,0,
Cc1cccc(OCCCC(=O)Nc2ccc(N(C)C)cc2)c1,4,
CCCOc1ccc(C(=O)Nc2ccc3c(c2)OCCO3)cc1,-4,
O=Cc1ccccc1-c1cn(CCCOCc2ccccc2)nn1,0,
COc1ccc(N2CSC(=S)N(c3ccc(OC)cc3)C2)cc1,2,
Cc1noc(C)c1-c1ccc(C(=O)NCCC(F)(F)F)c2occc12,1,
CN1CCN(C(=S)Nc2ccc(S(N)(=O)=O)cc2)CC1,11*,HuH7 TTR inh=-9;TTR act confirm=0
Cc1noc(C)c1COc1cccc(C(=O)OCCOc2ccc(F)cc2)c1,12*,HuH7 TTR inh=-7;TTR act confirm=1
O=C(OCC#CCSc1nnc(-c2cccc(F)c2)o1)c1ccc(F)cc1,-1,
COc1ccc(CCn2c(=S)[nH]c3cc(C(=O)N4CCOCC4)ccc3c2=O)cc1OC,-1,
O=C(N/N=C\C=C\c1ccco1)c1cncc(Br)c1,13*,HuH7 TTR inh=-2;TTR act confirm=0
COC(=O)c1ccc(-c2nc(-c3cccs3)no2)cc1,13*,HuH7 TTR inh=11;TTR act confirm=-1
Cc1cccc(CNS(=O)(=O)c2ccc(-c3ccc(=O)[nH]n3)s2)c1,0,
COc1cc(OC)c2c(C)cc(=O)oc2c1C(CCN1CCN(c2ccccc2)CC1)c1ccc2c(c1)OCO2 (centres undefined),-7,
Cc1nnc(SCCn2c(N3CCCCC3)nc3c2c(=O)[nH]c(=O)n3C)s1,1,
CCn1nc(NS(=O)(=O)c2ccc(NC(C)=O)cc2)c2cc3ccccc3nc21,0,
SMILES,TTR transcr act,others
C#CCNC(=O)C[C@@H]1C[C@@]2(C(=O)OC)CC(C)(C)CC=C2N(Cc2ccccc2)C1=O,0,
O=C(COC(=O)/C=C/c1ccc(F)cc1)NC1CCCCCC1,10*,HuH7 TTR inh=-7;TTR act confirm=0
CCCCN1C(=O)C(O)(CC(=O)c2ccccn2)c2ccccc21 (centres undefined),1,
Cc1ccc2c(COC(=O)C3CC(=O)N(c4ccc5c(c4)OCCO5)C3)cc(=O)oc2c1 (centres undefined),-2,
C[C@H]1[C@@H](NCc2cccs2)CC[C@@]23CCCN2C(=O)CCC[C@@H]13,1,
O=C(CSc1cccc[n+]1[O-])Nc1ccc(Cl)cc1F,11*,HuH7 TTR inh=-10;TTR act confirm=1
O=C(NNC(=O)c1cc(-c2ccc(Br)cc2)nc2ccccc12)c1csc(N2CCOCC2)n1,-4,
Cc1ccc(-c2nc3ccccc3nc2-c2ccccc2)cc1,2,
Oc1cccc(C(Nc2nccs2)c2ccc3cccnc3c2O)c1 (centres undefined),-1,
O=C(/C=C/c1cccc(C(F)(F)F)c1)OCC(=O)N1CCN(c2ccccc2)CC1,-1,
Nc1nc(Nc2cccc(F)c2)nc(N2CCOCC2)c1[N+](=O)[O-],12*,HuH7 TTR inh=-9;TTR act confirm=-1
O=S(=O)(c1ccccc1)[C@@]1(c2ccc(Br)cc2)C[C@@H]2ON=C(c3ccccc3)[C@@H]2C1,-4,
CC(C)CNC(=O)OCc1cn(Cc2ccc(Cl)cc2)nn1,2,
CCOC(=O)c1ccc(N=Nc2c(C)[nH]n(-c3ccccc3)c2=O)cc1,0,
CCOC(=O)c1c(C)[nH]c(C)c1C(=O)COC(=O)c1c(OC)cccc1OC,-1,
O=C(CCC1CCCC1)N=C1SC2CS(=O)(=O)CC2N1c1ccccc1F (centres undefined),13*,HuH7 TTR inh=-2;TTR act confirm=-1
CC(=O)c1cc(C#N)c(Oc2ccccc2)nc1C,-2,
CC(=O)c1c(C)[nH]c(C(=O)OCC(=O)Nc2ccc3c(c2)OCCO3)c1C,-2,
Cc1ccc(S(=O)ONc2cccc(NOS(=O)c3ccc(C)cc3)c2)cc1 (centres undefined),-1,
O=C(Nc1c(C(=O)N2CCCCC2)cnn1-c1ccccc1)c1ccccc1,5,
COc1ccc(CN(C)CCCn2ccc(N)nc2=O)cc1OC,0,
CCCCC(=O)N(C)c1c(CC)nc2c(OCC(=O)c3ccc(F)cc3)cccn12,1,
CCCNC(=O)c1ccc(N2CCC3(CC2)CC(c2ccccc2)=NO3)c(NC(=O)c2cccc(OC)c2)c1,-3,
CC1=NN(Cc2ccccc2)C(=O)C1,-2,
CCCCCCCOC(=O)C1=C(C)Nc2ncnn2C1c1cccs1 (centres undefined),-2,
SMILES,TTR transcr act,others
CCN(CC)S(=O)(=O)c1ccc(C(=O)NCC2CCCCC2)cc1,0,
O=C(NNC(=O)c1cc2ccccc2oc1=O)c1ccccc1,0,
COc1ccc(N/C(=C2\CCCC2=O)C2CCCCC2)cc1,2,
Cc1ccc(C2=NN(CC(=O)O)C(=O)CC2)cc1,-1,
O=C(CCC1CCN(C(=O)c2cc(C(F)(F)F)ccc2Cl)CC1)NC1CC1,17*,HuH7 TTR inh=-17;TTR act confirm=0
CCc1ccccc1NC(=O)C1CCCN1S(=O)(=O)c1ccc2c(c1)n(C)c(=O)c(=O)n2C (centres undefined),18*,HuH7 TTR inh=-15;TTR act confirm=0
Cc1ccc(Nc2cc(Cl)nc(N)n2)c([N+](=O)[O-])c1,4,
Cc1cccc(C)c1NC(=O)CN(C)C(=O)c1cccc(S(=O)(=O)N2CCN(C)CC2)c1,15*,HuH7 TTR inh=-7;TTR act confirm=-1
COCCN1CC(=O)N2C(c3cccc(OC)c3)c3[nH]c4ccccc4c3C[C@H]2C1=O (some centres undefined),1,
CC1CC(=O)Nc2ccccc2N1S(=O)(=O)c1ccc(F)cc1F (centres undefined),0,
CCOc1c2ccc(C(=O)NCCc3ccc(C)cc3)cc2nn1CC,-3,
O=C(CNC(=O)c1ccccc1)NCC(c1ccco1)N1CCCC1 (centres undefined),13*,HuH7 TTR inh=-12;TTR act confirm=1
CC(C)(C)OC(=O)N1CCN(C(=O)c2[nH]cnc2C(=O)Nc2ccccc2F)CC1,4,
O=C(NCC(c1ccccc1)c1ccccc1)[C@H](Cc1ccccc1)NC1(C(=O)NC2CCCCC2)CCCCCC1,2,
CCCCOC(=O)C1=C(C)Nc2ncnn2C1c1cc(OC)ccc1OC (centres undefined),1,
CC(C)(C)CC(=O)NCc1ccc(F)cc1,15*,HuH7 TTR inh=-15;TTR act confirm=-1
C=CCOC(=O)C1=C(C)NC(C)=C(C(=O)OCC=C)C1c1ccco1,0,

# Source: PubChem BioAssay
